Test results taken from ChEMBL document CHEMBL1201862, “PubChem BioAssay data set” (2004).
Screen size: about 54,000 […]; about 4,000 (7.4%) were called active. Cut-off read from the data, not from the text of the source: active = GI50 up to about 1.1 µM and inactive = higher. A selection follows. Potency and affinity values are given separately.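 Grown in 96-well plates, cells were treated for 48 hours with each compound at five concentrations. Insufficient inhibition: endpoint recorded as highest concentration tested. Here, GI50 denotes the concentration required for 50% inhibition of growth.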

test system: SNB-75; assay: NCI tumour cell line growth inhibition, 48 h

Row | Substance | GI50 [µM]
1 | [Bis(aminomethyl)pentamethylenesilane]tetrachloropaltinum(IV), CHEMBL2146204 | 2.64
2 | [Bis(aminomethyl)diethylsilane]tetrachloroplatinum(IV), CHEMBL2146203 | 3.8
3 | CISPLATIN, CHEMBL11359 | 2.84
4 | mu-(1,7-nanodiamine-N,N')bis-(cis-aminedichloroplatimum (II)), CHEMBL2146215 | 12.4
5 | cis-Bis[[(trimethylsilyl)methyl]amino]tetrachloroplatinum(IV), CHEMBL2146191 | 15
6 | [Bis(aminomethyl)ethylmethylsilane]tetrachloroplatinum(IV), CHEMBL2146192 | 3.53
7 | [Bis(aminomethyl)dimethylsilane]tetrachloroplatinum(IV), CHEMBL2146190 | 11.5
8 | [Bis(aminomethyl)pentamethylenesilane]dichloropaltinum(II), CHEMBL2146202 | 2.9
9 | [Bis(aminomethyl)tetramethylenesilane]dichloropaltinum(II), CHEMBL2146205 | 29.5
10 | [Bis(aminomethyl)dimethylsilane]dichloroplatinum (II), CHEMBL2146201 | 9.23
11 | [Bis(aminomethyl)tetramethylenesilane]tetrachloropaltinum(IV), CHEMBL2146189 | 5.7
